The panel holds about 83,000 compounds, 20% with a hit somewhere; the sample as a whole holds those more often.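 How to read the values: 0–100, growth inhibition (40 = 60% inhibited); 0, no net growth; -100 to 0, cell death (-40 = 40% of starting cells died; -100 = all dead).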 Unmarked numbers belong to inactive results. Calls of active or inactive are those of the source.
system: BT-549 breast; experiment: NCI-60 one-dose screen, 48 h (100 = growth as untreated, 0 = no growth, -100 = all killed); conditions: 10 µM unless noted
Procedure: Growth inhibition of the BT-549 human tumor cell line is measured as a screen for anti-cancer activity. Cells are grown in 96 well plates and exposed to the test compound for 48 hours. Compounds are tested at a single concentration, which is 10^-5 M for most compounds. The reported endpoint is percent growth (GI% or GIPRCNT), where numbers from 0 - 100% represent growth inhibition, and numbers from -100% - 0 represent cell death. For example, a value of 40 represents 60% growth inhibition. A value of 0 means no net growth occurred over the course of the experiment. A value of -40 indicates 40% of cells at the beginning of the experiment died by the end of the experiment. A value of -100 means all cells are dead at the end of the experiment.
NCI-60 Human Tumor Cell Lines Screen was performed using the standard one-dose NCI protocol, which is described in more detail at https://dtp.cancer.gov/discovery_development/nci-60/default.htm.
Compounds with GIPRCNT values below 10 were considered active. Activity score was based on GIPRCNT using the following formula: […]
Score is 0 for GIPRCNT values of 100 or above, 50 for GIPRCNT values of 0, and 100 for GIPRCNT values of -100.

Structure (SMILES) | growth
Cn1cc(-c2cc3nc(-c4c[nH]c5ccc(Cl)cc45)cc(N)n3n2)c2ccccc21 | -74% (active)
COc1c(F)ccc(C(=O)Nc2ccc3nc(NC(=O)C4CCCN(S(=O)(=O)c5ccc(Br)c(F)c5)C4)sc3c2)c1F (stereo not given) | 77%
COc1cccc(-c2c(C#N)c(-c3ccc(Cl)cc3)nc3n[nH]c(-c4ccc(Cl)cc4)c23)c1 | 44%
COc1cc2c(c(OC)c1OC)C(=O)CC(c1cccc(NC(=O)c3cccc([N+](=O)[O-])c3)c1)O2 (stereo not given) | -7.24% (active)
Cc1cc(=O)oc2cc(OCCCOc3ccc(/C=C/C(=O)Nc4ccccc4N)cc3)ccc12 | -59.7% (active)
Cc1ccc(S(=O)(=O)c2nc(S(=O)(=O)c3ccc(C)cc3)c(N3CCN(C)CC3)s2)cc1 | 43.4%
Cn1nc(C(F)(F)F)cc1-c1cc(Cl)c(COc2ccc(Cl)cc2)c(-c2ccc(Cl)c(C(F)(F)F)c2)c1O | -51.6% (active)
COc1ccc(C(=O)/C=C/c2ccc(Oc3nc(Nc4ccc(F)cc4)nc(N(C)C)n3)c(OC)c2)cc1 | -4.17% (active)
C=C1CCC2C3(C)COC(c4ccccc4)OC3CCC2(C)C1CC(NCc1ccccc1)C1=CCOC1=O (stereo not given) | 73.4%
O=S(=O)(Nc1cccc(-n2cnc3cc(-c4ccc(O)cc4)ccc32)c1)C1CC1 | 14.3%
Cc1ccc(NC(=O)CN2CCN(c3ncnc4c3cnn4-c3ccccc3)CC2)cc1 | 85%
Clc1cccc(Cl)c1/C=C/c1cc(/C=C/c2ccc(Br)cc2)c2ccccc2n1 | 91.2%
CC(=O)OC[C@@]1(C)C2CC[C@]3(C)C(CC=C4C5CC(C)(C)CC[C@]5(C(=O)Nc5ccc(Br)cc5)CC[C@]43C)[C@@]2(C)C[C@@H](OC(C)=O)[C@@H]1OC(C)=O (stereo not given in full) | 43.7%
C=C1CC[C@@H]2[C@]3(C)COC(c4cn[nH]c4-c4ccccc4)O[C@@H]3CC[C@@]2(C)[C@@H]1C/C=C1/C(=O)OCC1O (stereo not given in full) | 52.2%
CCOC(=O)C1=C(N)N(c2ccccc2)C2=C(C(=O)CC(C)(C)C2)C1c1ccc([N+](=O)[O-])cc1 (stereo not given) | 102%
O=C(COc1ccc(NC(=O)Nc2ccc(Cl)c(Cl)c2)cc1)N=Nc1c(O)[nH]c2ccc([N+](=O)[O-])cc12 | 50%
Cc1cc2nc3c4ccccc4n(CCNCCN(C)C)c3nc2cc1C | 23.8%
Cc1cccc(Nc2nc3ccccc3nc2/C=C/c2ccc(F)cc2)c1 | 99.2%
Cn1cc(-c2nc(N)nnc2-c2c[nH]c3ccc(F)cc23)c2cc(Br)cnc21 | -42.4% (active)
CC(C)CSc1nc(NCCc2c[nH]c3ccccc23)c(C#N)c(-c2ccc(Cl)cc2)n1 | 83.5%

Structure (SMILES) | growth
Nc1cc2ccccc2c(=O)n1NC(=O)c1ccc(I)cc1 | 108%
C(=C\c1cc(/C=C/c2ccccc2)c2ccccc2n1)/c1ccccc1 | 126%
C#CCOc1ccc(/C=N/Nc2nc(-c3ccc(F)cc3)cs2)cc1OC | 24.5%
CSc1ccccc1NC(=O)c1ccc2nn(/C(C#N)=C/c3ccccn3)nc2c1 | -98.4% (active)
O=C(/C=C/c1cccc(OCc2ccc(F)cc2)c1)c1nc2ccccc2[nH]1 | 16%
O=C(/C=C/c1ccc(-c2ccccc2)cc1)c1nc2ccccc2n1Cc1ccc(F)cc1 | 27.5%
O=C(Cn1c(/C=C/c2ccccc2)nc2ccccc2c1=O)Nc1ccc(Cl)cc1 | 89%
C=C1CC[C@@H]2[C@]3(C)COC(c4ccco4)O[C@@H]3CC[C@@]2(C)[C@@H]1C/C=C1/C(=O)OCC1OC(C)=O (stereo not given in full) | -4.43% (active)
COc1ccc(NC(=O)c2sc3nc(C(C)C)ccc3c2N)cc1 | 88.5%
CC(=O)/C=C/c1cccc2c1C(=O)NC(C)(c1cc3cc(Br)ccc3oc1=O)N2 (stereo not given) | -8.15% (active)
NC(=S)Nc1cccc(NC(N)=S)c1 | 115%
CN1CCN(/C(=N\c2sc(-c3ccccc3)nc2-c2ccccc2)c2ccccc2)CC1 | 77.5%
O=C(Cn1c2c(sc1=O)[C@H]1[C@@H](O)[C@@H](O)[C@H](O)[C@@H]1CS2)N1CCOCC1 | 99.3%
COc1ccc(C2(SCCNCc3cc(N(C)C)ccn3)c3ccccc3C=Cc3ccccc32)cc1 | 6.65% (active)
COc1c(F)ccc(C(=O)Nc2ccc3nc(NC(=O)C4CCCN(S(=O)(=O)c5ccc(Br)s5)C4)sc3c2)c1F (stereo not given) | 75.5%
CN(C)c1ccnc(CNCCSC2(c3ccc(C(F)(F)F)cc3)c3ccccc3C=Cc3ccccc32)c1 | -6.19% (active)
CCOC(=O)C1=C(N)N(c2ccccc2)C2=C(C(=O)CC(C)(C)C2)C1c1ccc(N2CCOCC2)cc1 (stereo not given) | 103%
Cn1cc(NC(=O)c2cc(NC(=O)c3ccc(/C=C/c4ccccc4)cc3)cn2C)cc1C(=O)NCCCN1CCOCC1 | 71.7%
Cc1ccc2c(N)c(C(=O)Nc3ccc(OC(F)(F)F)cc3)sc2n1 | 86.8%
Cc1ccc(C(=O)C(c2c[nH]c3ccccc23)c2c[nH]c3ccccc23)cc1 | 69.1%
